The values that follow come from PubChem BioAssay (NCATS).

SMILES strings stand for the structures. Records with an inconclusive call do not appear. The source made the active and inactive calls. The call rests on the fitted dose curve; in most records, active means well fitted curve in the direction sought with a large enough effect; inconclusive means small, poorly fitted or top-dose-only effect, or another doubt; inactive means no such curve, though single readings can be large or run the other way.

For the test, the target named is Protein phosphatase 1D (Homo sapiens) (UniProt O15297). The experiment in a line: Rhodamine-PBP qHTS Assay for Modulators of WT P53-Induced Phosphatase 1 (WIP1) (AID 1347425). The conditions noted are these: recombinant WIP1, Rhodamine-PBP phosphate fluorescence, real-time; series mostly up to 57.5 µM. The source says: Assay Provider (PI): Nathan Coussens Ph.D.
Chain of Protein phosphatase 1D (Homo sapiens) (O15297 whole entry, looked up): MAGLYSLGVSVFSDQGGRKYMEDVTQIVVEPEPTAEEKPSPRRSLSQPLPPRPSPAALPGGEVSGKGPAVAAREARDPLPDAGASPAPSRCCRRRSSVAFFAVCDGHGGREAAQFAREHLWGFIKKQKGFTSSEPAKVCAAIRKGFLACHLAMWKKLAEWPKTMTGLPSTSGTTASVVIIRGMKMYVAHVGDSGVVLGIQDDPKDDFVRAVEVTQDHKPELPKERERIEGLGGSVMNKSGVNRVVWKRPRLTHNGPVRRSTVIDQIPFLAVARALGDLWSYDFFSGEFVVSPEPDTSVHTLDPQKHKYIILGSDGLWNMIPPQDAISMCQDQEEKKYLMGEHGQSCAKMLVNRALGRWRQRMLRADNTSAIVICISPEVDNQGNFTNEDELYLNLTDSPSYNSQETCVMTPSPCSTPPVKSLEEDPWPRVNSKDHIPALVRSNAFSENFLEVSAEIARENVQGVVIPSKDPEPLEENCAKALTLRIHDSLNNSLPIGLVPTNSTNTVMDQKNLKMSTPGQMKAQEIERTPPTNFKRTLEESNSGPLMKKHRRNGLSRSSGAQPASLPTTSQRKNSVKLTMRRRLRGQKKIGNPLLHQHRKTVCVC
National Center for Advancing Translational Sciences (NCATS), Rockville, MD
National Institute of Health (NIH), Bethesda, Maryland
WT P53-Induced Phosphatase 1 (WIP1) is a member of the magnesium-dependent serine/threonine protein phosphatase (PPM) family and is induced by P53 in response to DNA damage. In several human cancers, the WIP1 protein is overexpressed, which is generally associated with a worse prognosis. Although WIP1 is an attractive therapeutic target, no potent, selective, and bioactive small-molecule modulator with favorable pharmacokinetics has been reported. Phosphatase enzymes are among the most challenging targets for small molecules because of the difficulty of achieving both modulator selectivity and bioavailability. Another major obstacle has been the availability of robust and physiologically relevant phosphatase assays that are suitable for high-throughput screening.
Here, we describe two orthogonal biochemical WIP1 activity assays that utilize phosphopeptides from native WIP1 substrates. We optimized a RapidFire MS assay to quantify the enzymatically dephosphorylated peptide reaction product in a 384-well format. Additionally, a redshifted Rhodamine-PBP fluorescence assay was optimized in a 1,536-well format to enable real-time WIP1 activity measurements through the detection of the orthogonal reaction product, Pi. We validated these two optimized assays by quantitative high-throughput screening against the National Center for Advancing Translational Sciences (NCATS) Pharmaceutical Collection and used secondary assays to confirm and evaluate inhibitors identified in the primary screen.
SEQUENCE No. (e.g., 1, 2, 3, etc.); […] (e.g., Cells, Incubation, Reagent, etc.); VALUE; DESCRIPTION
1; Reagent; 3 uL; WIP1 (6.7 nM), Rh-PBP (13.3 uM), columns 1-48
3; Library Compounds; 23 nL; NCATS Pharmaceutical Collection, column 5-48
4; Control Compounds; DMSO in column 2, GSK2830371 (57.5 uM, final) in 3-fold serial dilutions in column 3, GSK2830371 (1.15 uM, final) in column 4
5; Time; 1 hr; incubation
6; Detection; fluorescence (f0); ViewLux, excitation filter = 525 nm, emission filter = 598 nm
7; Reagent; 1 uL; VEPP-pS-QETFS (40 uM), columns 2-48
8; Detection; fluorescence (f1); ViewLux, excitation filter = 525 nm, emission filter = 598 nm
NOTES (numbers refer to sequence above)
1 & 2; Black medium binding Greiner 1536-well plates (# 789176-F); assay buffer: 50 mM Tris-HCl pH 7.5, 30 mM MgCl2, 1mM TCEP, 0.1 mM EGTA, 75 ug/mL BSA; dispensed with a BioRaptr liquid handler (Beckman Coulter).
3 & 4; Kalypsys pintool (equipped with 1536 pinhead, Wako USA) transfer. Tip wash sequence: DMSO, methanol, 3 sec vacuum dry.
5; Room temperature incubation.
7; VEPPL-pS-QETFS in assay buffer dispensed with a BioRaptr; final reaction conditions: 5 nM WIP1, 10 uM VEPPL-pS-QETFS, 10 uM Rh-PBP, 50 mM Tris-HCl pH 7.5, 30 mM MgCl2, 1 mM TCEP, 0.1 mM EGTA, 75 ug/mL BSA.
8; Measurement taken at 1 min intervals for 11 min. Delta readout = f1 - f0.
A general note: qHTS replaces the single test concentration by a dilution series.
As for `NS(=O)(=O)c1cc2c(cc1Cl)NC=NS2(=O)=O`, the result was inactive.
Take `c1ccc([C@H]2CN3CCSC3=N2)cc1`: the outcome was inactive.
Turning to `N[C@@H]1CONC1=O`, the outcome was inactive.
Take `Clc1ccc(Nc2nnc(Cc3ccncc3)c3ccccc23)cc1`: the outcome was inactive.
Consider `NCCCC(N)(C(=O)O)C(F)F` (stereo not given), for which the result was inactive.
Then `Cc1[nH]c(=O)c(C#N)cc1-c1ccncc1`, with “inactive”; and `Cc1[nH]c(=O)c(C#N)cc1-c1ccc2nccn2c1`, with “inactive”; and `Nc1nc2ccc(OC(F)(F)F)cc2s1`, with “inactive”.
For the compound `CCCC(CCC)C(=O)O`, the result was inactive.
For `NC(=O)c1cnccn1`, the outcome was inactive.
Turning to `O=C1CCc2cc(OCCCCc3nnnn3C3CCCCC3)ccc2N1`, the outcome was inactive.
Consider `Nc1nc2c(ncn2COCCO)c(=O)[nH]1`, for which the outcome was inactive.
Regarding `Cc1ccccc1C(OCCN(C)C)c1ccccc1` (stereo not given), the result was inactive.
Turning to `NNCCc1ccccc1`, the outcome was inactive.
With `CCCCNc1cc(C(=O)O)cc(S(N)(=O)=O)c1Oc1ccccc1`, the result was inactive.
Consider `CC(c1cc2ccccc2s1)N(O)C(N)=O` (stereo not given), for which the outcome was inactive.
As to `OC(CN1CCC(Cc2ccc(F)cc2)CC1)c1ccc(Cl)cc1` (stereo not given), the result was inactive.
With `NC[C@H](O)c1ccc(O)c(O)c1`, the outcome was inactive.
On to `C[C@]12CCC(=O)C=C1CC[C@@H]1[C@@H]2[C@@H](O)C[C@@]2(C)[C@H]1CC[C@]2(O)C(=O)CO`, for which the outcome was inactive.
As for `OC(CCN1CCCCC1)(c1ccccc1)C1CC2C=CC1C2` (stereo not given), the entry is “inactive”.
As for `O=c1[nH]cnc2[nH]ncc12`, the result was inactive.
Turning to `O=C(O)COCCN1CCN(C(c2ccccc2)c2ccc(Cl)cc2)CC1` (stereo not given), the outcome was inactive.
For `CCOC(=O)C1=C[C@]2(CC)CCCN3CCc4c(n1c1ccccc41)[C@@H]32`, the outcome was inactive.
In the case of `O=NN(CCCl)C(=O)NCCCl`, the result was inactive.
Regarding `Cc1cn[nH]c1`, the outcome was inactive.
For the compound `NC(N)=NC(=O)c1nc(Cl)c(N)nc1N`, the result was inactive.
Take `CCC(C)n1ncn(-c2ccc(N3CCN(c4ccc(OC[C@H]5CO[C@](Cn6cncn6)(c6ccc(Cl)cc6Cl)O5)cc4)CC3)cc2)c1=O` (stereo not given in full): the outcome was inactive.
Take `Cc1ccc(N(CC2=NCCN2)c2cccc(O)c2)cc1`: the outcome was inactive.
In the case of `CNC(=O)c1ccccc1Sc1ccc2c(/C=C/c3ccccn3)n[nH]c2c1`, the outcome was inactive.
Then `COc1ccc2nc(S(=O)Cc3ncc(C)c(OC)c3C)[nH]c2c1` (stereo not given), with “inactive”; and `Nc1ccc(S(=O)(=O)Nc2ccnn2-c2ccccc2)cc1`, with “inactive”; and `O=C1CCC(N2C(=O)c3ccccc3C2=O)C(=O)N1` (stereo not given), with “inactive”.
As for `CCCc1nn(C)c2c(=O)[nH]c(-c3cc(S(=O)(=O)N4CCN(C)CC4)ccc3OCC)nc12`, the result was inactive.
As for `CCC(C)(C)C(=O)O[C@H]1C[C@@H](C)C=C2C=C[C@H](C)[C@H](CC[C@@H]3C[C@@H](O)CC(=O)O3)[C@H]21`, the entry is “inactive”; as for `CC(C)NCC(O)COc1ccc(COCCOC(C)C)cc1` (stereo not given), “inactive”.
As to `Cn1cnc2c(F)c(Nc3ccc(Br)cc3Cl)c(C(=O)NOCCO)cc21`, the outcome was inactive.
As for `Cc1oncc1C(=O)Nc1ccc(C(F)(F)F)cc1`, the entry is “inactive”; as for `CC(C[N+](C)(C)C)OC(N)=O` (stereo not given), “inactive”.
Then `N=c1nc(N2CCCCC2)cc(N)n1O`, with “inactive”.
For `Cc1cnc(NC(=O)C2=C(O)c3ccccc3S(=O)(=O)N2C)s1`, the result was inactive.
